From PubChem BioAssay
Hits are enriched below; roughly 10% of the tested compounds scored in any of these assays.
HP1b binding inh – blocks HP1-beta chromodomain binding to methylated histone tails. Potency, µM (top dose mostly 114 µM), usual class: inhibitors. AlphaScreen HP1-beta / biotin-H3K9me3 peptide binding. 0.56% of 390,000 active. P83916; note: nearly all actives have a fitted effect of over 70% in size
Target sequence (P83916 whole entry, looked up): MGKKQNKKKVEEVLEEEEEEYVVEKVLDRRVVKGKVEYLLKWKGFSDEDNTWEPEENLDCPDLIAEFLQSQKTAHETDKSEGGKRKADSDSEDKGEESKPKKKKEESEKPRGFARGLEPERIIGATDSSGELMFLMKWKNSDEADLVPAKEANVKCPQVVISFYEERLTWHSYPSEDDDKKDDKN
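HP1-beta protein (50 nM final) preincubated 30 min at room temperature with biotinylated H3(1-18)K9me3 peptide (50 nM) in PBS pH 7.4, 0.01% Tween-20, then compound added for 30 min. AlphaScreen streptavidin donor/nickel chelate acceptor beads (10 ug/mL final), 30 min dark, luminescence read.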
GLS inh – blocks human kidney-isoform glutaminase activity; O94925; GLS enzymatic activity, qHTS titration; Potency, µM (highest dose often 45.5 µM), most hits filed as inhibitors; 0.21% of 410,000 active
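Enzyme dispensed in phosphate buffer (45 mM, pH 8.2, 0.02% Tween-20), compounds pinned in, then 1 mM L-glutamine solution and the glutamate oxidase–HRP–Amplex Red mix added; fluorescence read immediately and again after 30 min at room temperature.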
JMJD2A Tudor – inhibitors of human JMJD2A Tudor domain. O75164. AlphaScreen JMJD2A-Tudor / H3K4me3 peptide binding. Potency, µM (titrated, usually from 114 µM), actives largely listed as inhibitors. 4.4% of 390,000 active; note: nearly all actives have a fitted effect of over 50% in size
G9a block – inhibitors of human histone lysine methyltransferase G9a. Q96KQ7. G9a H3K9 monomethylation, AlphaScreen, 2 h. Potency, µM (doses to about 102 µM), actives largely listed as inhibitors. 8.8% of 350,000 active; note: nearly all actives have a fitted effect of over 75% in size
Target sequence (Q96KQ7 913-1193 limits assumed): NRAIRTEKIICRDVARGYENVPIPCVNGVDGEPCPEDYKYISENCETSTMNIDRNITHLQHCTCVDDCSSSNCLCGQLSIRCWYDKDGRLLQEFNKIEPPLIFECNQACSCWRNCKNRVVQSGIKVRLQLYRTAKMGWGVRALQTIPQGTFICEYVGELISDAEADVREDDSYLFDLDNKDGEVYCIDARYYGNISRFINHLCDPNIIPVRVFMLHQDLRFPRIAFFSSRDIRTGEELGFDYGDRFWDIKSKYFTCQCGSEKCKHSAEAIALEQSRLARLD
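Methyltransferase reactions run at room temperature for 2 h (20 nM enzyme, 500 nM biotin-H3K9 peptide, 20 uM SAM) after a 15 min compound preincubation; product detected by AlphaScreen beads and anti-H3K9me1 antibody.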
BAZ2B block – BAZ2B (human) inhibition. Potency, µM (doses to about 114 µM), most hits filed as inhibitors. Q9UIF8. 4.4% of 360,000 active. AlphaScreen BAZ2B-H3K14Ac peptide displacement. AID 504333; note: nearly all actives have a fitted effect of over 60% in size
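Inhibition is scored as reduced AlphaScreen emission. The BAZ2B/b-H3(5-23)K14Ac complex (50 nM each) in PBS pH 7.4, 0.01% Tween-20 meets compound (up to 110 uM) for 30 min at RT before bead addition.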
Hits are given with their value; - = inactive; ? = inconclusive; . = no result shown; [ ] = another dose, or the depositor's remark. Calls come from the whole dose curve; as a rule, active = well fitted curve in the direction sought with a large enough effect; inconclusive = small, poorly fitted or top-dose-only effect, or another doubt; inactive = no such curve, though single readings can be large; an effect the other way counts as inactive or inconclusive.

SMILES	HP1b binding inh	GLS inh	JMJD2A Tudor	G9a block	BAZ2B block
COc1cc(NC(=O)CSCc2ccccc2)c(C(=O)O)cc1OC	-	-	-	-	-
Cc1ccc(NC(NC(=O)OCCn2c([N+](=O)[O-])cnc2C)C(Cl)(Cl)Cl)cc1 (configuration not stated)	.	.	.	?	-
CC(C)n1c(-c2ccc(N(C)C)cc2)nc2ccccc21	?	-	56.2µM	39.8µM	39.8µM
C/C=C\C(=O)Nc1cccc(C2=NOC3(C2)C[C@H](C(N)=O)N(C(=O)/C=C/CC)C3)c1 (some centres not stated)	-	-	-	-	-
Cc1cc(C(=O)NCC(=O)O)c(C)o1	-	-	-	-	50.1µM
C#C[C@]1(O)CCC2C3CCC4=CC(=O)CCC4C3CC[C@@]21C (some centres not stated)	.	-	.	-[2.33 µM]	.
O=C(NC1CCN(Cc2ccccc2)CC1)c1ccccc1OCc1ccccc1Cl	-	-	?	-	-
S=C(NCc1ccccc1)NC1CCCc2ccccc21 (configuration not stated)	-	-	-[11.4 µM]	-	-
C/C(CC(=O)Nc1ccccc1C(F)(F)F)=N\NC(=O)c1cnccn1	-	-	-	.	.
CC(=O)Nc1ccc(Nc2ccc3c4c(cc(=O)n3C)-c3ccccc3C(=O)c24)cc1	-	-	-	?	?
O=C1/C(=C\c2cccs2)N=C(c2cccs2)N1Nc1ccccc1	-	-	?	40µM	?
O=C(COC(=O)c1cccnc1Cl)c1ccc(F)cc1	-	-	-	-	-
CCCn1c(SCc2nc3sc(C)c(C)c3c(=O)[nH]2)nc2ccccc2c1=O	-	-	-	50.1µM	-
CCCCN=Cc1c(C)[nH]n(-c2ccccc2)c1=S	?	-	?	4.5µM	?
CCc1c(C)sc(NC(=O)CN2CCN(C(=O)c3ccco3)CC2)c1C(=O)OC	-	-	?	79µM	?
COc1ccccc1NC(=O)CN1CCN(C2c3ccccc3-c3ccccc32)CC1	-	-	-	.	-
Cc1c(C(C)(C)C)c(C=S)n2ccccc12	?	-	50µM	4µM	-
Cc1nn(C)c(C)c1C(C)NC(=O)c1cc(COc2cncc(Cl)c2)on1 (configuration not stated)	-	-	-	-	-
CC1(C)NC(=O)N(CCOc2cccc(Cl)c2Cl)C1=O	-	-	-	-	-
O=C(N/N=C\c1cc(Br)cs1)c1ccncc1	-	-	-	-	-
Cc1ccc(S(=O)(=O)N2CN(Cc3ccco3)c3nc4ccccc4nc32)cc1	-	-	?	32µM	-
Cn1cc(CN2CCc3ccccc3C2)c2ccccc21	-	-	-	?	-
CCN(CC)S(=O)(=O)c1ccc(N2CCCC2)c(NC(=O)c2ccncc2)c1	-	-	-	32µM	-
Cc1ccc(NC(=O)CN2C(=O)/C(=C3\SC(=S)N(C4CCS(=O)(=O)C4)C3=O)c3ccccc32)cc1 (configuration not stated)	-	-	-	50µM	-
CCOc1cc(/C=C2\C(=O)ON=C2c2ccccc2)cc(Br)c1O	?	8.9µM	25µM	25µM	28µM
SMILES	HP1b binding inh	GLS inh	JMJD2A Tudor	G9a block	BAZ2B block
O=C(NC(=S)Nc1ccc(Cl)cc1)c1ccccc1	-	-	-	-	?
Cc1ccc(-n2nc3ccc(N)cc3n2)cc1C	-	-	-	10µM	50.1µM
O=C(O)CN1C(=O)/C(=C\c2ccccc2OCc2ccccc2)SC1=S	.	-	.	.	.
CSc1ccccc1C(=O)NCc1ccc(S(N)(=O)=O)cc1	-	-	-	?	-
C[N+](C)(C)CCN1C(=O)c2ccccc2C1=O	.	-	.	.	.
O=C(NC(NCc1ccccn1)(C(F)(F)F)C(F)(F)F)c1ccco1	-	-	0.708µM	-	50.1µM
CCOCCCNCC(=O)Nc1ccc(OC(F)(F)F)cc1	?	-	40µM	50µM	79µM
CCOc1cc(/C=C2\N=C(SCC)SC2=O)cc([N+](=O)[O-])c1OC(C)=O	?	?	?	10µM	13µM
COC(=O)Oc1nsnc1N1CCOCC1	?	-	89µM	2.8µM	-
COc1ccccc1NC(=O)Cc1nnc(SCC(=O)Nc2ccccc2F)n1C	-	-	11.2µM	-	-
Cc1ccc(-c2nc(CS(=O)(=O)CC(=O)N3CCc4ccccc4C3)c(C)o2)cc1	-	-	-	?	-
O=C(CSc1nc(-c2ccccc2)nc2ccc(F)cc12)Nc1ccc(C(=O)O)cc1	-	-	35.5µM	44.7µM	50.1µM
C=CCN1C=CC=C/C1=C1\SC(=S)N(C)C1=O	?	-	-	?	?
O=C(CC1C(=O)N(c2ccccc2)C(=S)N1c1ccccc1)c1ccccc1 (configuration not stated)	-	-	-	-	-
Cc1nn(-c2cccc(Cl)c2)c2nc(-c3ccco3)cc(C(=O)O)c12	-	?	-	10µM	?
COc1ccc(C2C(C#N)=C(N)Oc3c2oc(CO)cc3=O)c(OC)c1OC (configuration not stated)	-	-	11µM	-	-
CC(NC(=O)CNC(=O)c1ccco1)c1ccc(S(N)(=O)=O)cc1 (configuration not stated)	-	-	-	?	-
Cc1ccc(NC(NC(=O)c2ccccc2[N+](=O)[O-])C(Cl)(Cl)Cl)cc1 (configuration not stated)	-	-	-	-	-
COc1cc(CC2C(=O)Nc3ccccc32)cc(C)c1O (configuration not stated)	-	-	-	35µM	-
CCOC(=O)c1cnc2nc[nH]n2c1=O	-	-	-	56µM	-
O=C(c1ccccc1)c1ccc(C(=O)N2CCOCC2)cc1	-	-	-	-	-
COc1cccc(/C=C2\Oc3cc(OCC(=O)N4Cc5ccccc5C[C@H]4C(=O)O)ccc3C2=O)c1	-	-	?	.	?
Cc1ccc(C2=C(O)C(=O)C(c3ccc(C)cc3)=C(O)C2=O)cc1	-	-	25.1µM	.	.
CCOC(=O)c1sc(NC(=O)C2CCCO2)c(C(=O)OCC)c1C (configuration not stated)	.	.	.	-[12.7 µM]	56µM
Cc1ccc(-c2n[nH]c(=S)n2/N=C/c2ccc(C(=O)O)cc2)cc1	-	-	3.2µM	3.2µM	-
O=[N+]([O-])c1c(NCCCO)cc(Sc2nc3ccccc3s2)c2nonc12	-	?	56.2µM	?	-
C#CCOCCOCCOCCNc1nc(N2CCN(C(=O)[C@H](CC(N)=O)n3cc(C(N)[C@@H](C)CC)nn3)CC2)nc(N2CCN(C(=O)[C@H](CCCCN)n3cc([C@@H](N)CC(N)=O)nn3)CC2)n1 (some centres not stated)	-	-	79µM	.	.
Cc1c([N+](=O)[O-])cnc(Sc2ccccc2)c1[N+](=O)[O-]	?	-	40µM	.	.
O=C(Nc1ccc(NC(=O)c2cccs2)cc1Cl)c1ccco1	-	-	-	-	.
